In PubChem BioAssay (Tox21):
Records with an inconclusive call do not appear. Values without a mark were called inactive. Calls of active or inactive are those of the source. The call rests on the fitted dose curve.
On the % scale 0 is the no-effect control and ±100 the full control effect.

Test: p53 small molecule agonists, cell-based qHTS assay with human liver microsomes (AID 1963577);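 further: p53 response element beta-lactamase reporter cells with liver microsomes plus NADPH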
Conditions: HCT-116 p53RE-bla with human liver microsomes, ratio, 16 h; series mostly up to 66 µM; activation: at the top concentration
Outline: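 Compounds act here after metabolic activation: human liver microsomes and NADPH, both at 0.5 mg/mL final, were co-added to p53RE-bla cells. Incubation ran 16 h at 37 C, followed by LiveBLAzer detection.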
With `CC(C)=CC(C)(C)C` the “activation” value was 0.109%.
In the case of `CCCC/C=C/CCCCO`, the “activation” value is reported as -4.73%.
With `C[C@H](CS)C(=O)N1CCC[C@H]1C(=O)O` the “activation” value was 0.733% [at 30.3 µM].
For `C/C=C1\[C@H]2C=C(C)C[C@]1(N)c1ccc(=O)[nH]c1C2`, the “activation” value was -0.742% [at 30.3 µM].
For `C[C@@H]1C[C@H]2O[C@@]3(O[C@@H]2C(C)(C)O)[C@H](O)[C@@]2(C)[C@@H]4CC[C@H]5C(C)(C)[C@@H](O[C@@H]6OC[C@@H](O)[C@H](O)[C@H]6O)CC[C@@]56C[C@@]46CC[C@]2(C)[C@@H]13`, the “activation” value was -5.23% [at 30.3 µM].
With `CCCCCC(C)OC(=O)COc1ccc(Cl)c2cccnc12` (stereo not drawn) the “activation” value was 2.35%.
For `Cc1ccccc1N=Nc1ccc(N=Nc2c(O)ccc3ccccc23)c(C)c1`, the “activation” value was -0.281% [at 30.3 µM].
In the case of `Brc1c(NC2=NCCN2)ccc2nccnc12`, the “activation” value is reported as -1.5% [at 30.3 µM].
In the case of `CC1CN(c2ccccc2)NC1=O` (stereo not drawn), the “activation” value is reported as -0.0653%.
For `O=C(NCC(O)CO)c1c(I)c(C(=O)NCC(O)CO)c(I)c(N(CCO)C(=O)CO)c1I` (stereo not drawn), the “activation” value was 9.76% [at 30.3 µM].
With `O=[N+]([O-])c1ccc2ncccc2c1` the “activation” value was 2.1%.
In the case of `Oc1ccc(C2(c3ccc(O)c(C4CCCCC4)c3)CCCCC2)cc1C1CCCCC1`, the “activation” value is reported as -6.46%.
In the case of `Cc1cc(-c2ccc(N=Nc3cc(S(=O)(=O)O)c4ccccc4c3N)c(C)c2)ccc1N=Nc1cc(S(=O)(=O)O)c2ccccc2c1N`, the “activation” value is reported as 0.543%.
With `CCN(CC)CC` the “activation” value was -0.644%.
In the case of `CO`, the “activation” value is reported as 0.624%.
In the case of `O=C(c1ccccc1)c1ccc(O)cc1O`, the Potency is reported as “inactive”.
In the case of `COC(=O)/C=C/C(C)=C\C=C\C(C)=C\C=C\C=C(C)\C=C\C=C(C)\C=C\C(=O)O`, the “activation” value is reported as 1.22%.
In the case of `C[C@H]1[C@H](NC(=O)/C(=N/OC(C)(C)C(=O)O)c2csc(N)n2)C(=O)N1S(=O)(=O)O` (stereo in doubt), the “activation” value is reported as -0.0782% [at 30.3 µM].
